PubChem BioAssay (EPA / NIEHS)
Calls of active or inactive are those of the source. The calls were made as follows: active = hit-call score of the fitted dose curve at least 0.9, where 1 is the maximum; inactive = score below 0.9.

Experiments:
[1] = ATG_E_Box_CIS: Attagene CIS-FACTORIAL HepG2 Assay for human Enhancer Box (E-box) (AID 2282936); conditions: HepG2 E-box cis-reporter transcription, actives raise or lower the signal
Summary of the method: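 In this cell-based setup, HepG2 cells bearing transfected promoter-driven reporter units were exposed to chemicals for 24 h; reporter transcripts were amplified, 6-FAM-labelled, cut with HpaI and sized by capillary electrophoresis.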

[2] = ATG_M_61_CIS: Attagene CIS-FACTORIAL HepG2 Assay for M61 Transcription Factor (Internal Marker) (AID 2282937); conditions: HepG2 Attagene CIS-FACTORIAL M61 internal marker reporter; actives raise or lower the signal
Summary of the method: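 This endpoint serves as an internal background control within a multiplexed HepG2 cis-reporter panel. Cells are exposed for 24 h; reporter mRNA is amplified, fluorescently labelled and sized by capillary electrophoresis, with DMSO as negative control.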

[3] = ATG_EGR_CIS: Attagene CIS-FACTORIAL HepG2 Assay for human Early Growth Response 1 (EGR1) (AID 2282938); conditions: HepG2 Attagene CIS-FACTORIAL EGR reporter mRNA; actives raise or lower the signal
Summary of the method: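 HepG2, transient MRTU transfection (cis promoters), 24 h compound. RNA → RT (oligo-dT) → PCR → 6-FAM labelling → HpaI cut → CE fluorescence. Bidirectional fit, DMSO baseline.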

[4] = ATG_M_19_CIS: Attagene CIS-FACTORIAL HepG2 Assay for M19 Transcription Factor (Internal Marker) (AID 2282939); conditions: HepG2 Attagene CIS-FACTORIAL M19 internal marker reporter; actives raise or lower the signal
Summary of the method: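 Background-control endpoint from a multiplexed HepG2 reporter panel. Cells carrying cis-regulated reporter constructs are treated 24 h, then reporter transcripts are amplified, fluorescently labelled and sized by capillary electrophoresis. DMSO defines baseline.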

[5] = ATG_ERE_CIS: Attagene CIS-FACTORIAL HepG2 Assay for Estrogen Response Element (ERE) (AID 2282940); conditions: HepG2 ERE cis-reporter, Attagene RNA transcript; actives raise or lower the signal
Summary of the method: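 Cells used were human hepatoma HepG2, transfected with multiple reporter transcription units under cis-regulatory promoters. Reporter mRNA, read 24 h post-dosing via fluorescent RT-PCR products on capillary electrophoresis, was fitted bidirectionally relative to DMSO.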

[6] = ATG_Ets_CIS: Attagene CIS-FACTORIAL HepG2 Assay for human Erythroblast Transformation Specific (ETS) (AID 2282941); conditions: HepG2 ETS cis-reporter transcription, actives raise or lower the signal
Summary of the method: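 RT-PCR/capillary electrophoresis fluorescence read-out of reporter mRNA; HepG2 transient multi-reporter transfection; 24 h compound exposure; gain or loss of signal fitted bidirectionally relative to DMSO.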

[7] = target: Hepatocyte nuclear factor 3-beta (Homo sapiens) (UniProt Q9Y261); assay: ATG_FoxA2_CIS: Attagene CIS-FACTORIAL HepG2 Assay for human Forkhead box A2 (FOXA2) (AID 2282942); conditions: HepG2 cis-reporter transcription factor activity, 24 h; actives raise or lower the signal
Summary of the method: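 Cells: HepG2, transient multiplex reporter transfection. Exposure 24 h. Detection: reporter-specific RT-PCR, fluorescent labelling, restriction digest, capillary electrophoresis. Analysis: bidirectional curve fit, DMSO as negative control.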

[8] = ATG_FoxO_CIS: Attagene CIS-FACTORIAL HepG2 Assay for human Forkhead box O (FoxO) (AID 2282943); conditions: HepG2 Attagene cis-reporter, FoxO element, mRNA; actives raise or lower the signal
Summary of the method: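 Transfected HepG2 reporter cells exposed to test chemical for 24 h; reporter RNA measured by reverse transcription, PCR and fluorescent capillary electrophoresis; curves fitted for increases and decreases against DMSO.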

[9] = ATG_GATA_CIS: Attagene CIS-FACTORIAL HepG2 Assay for human GATA Binding Protein (AID 2282944); conditions: HepG2 GATA cis-element reporter, Attagene multiplex mRNA; actives raise or lower the signal
Summary of the method: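 Endogenous transcription factor activity was captured through cis-promoter-driven reporters in transfected HepG2 cells. After 24 h exposure, reporter transcripts were quantified by RT-PCR with fluorescent capillary electrophoresis, and responses fitted both directions against DMSO.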

[10] = ATG_GLI_CIS: Attagene CIS-FACTORIAL HepG2 Assay for human Zinc Finger Protein GLI1 (AID 2282945); conditions: HepG2, Attagene cis-factorial reporter mRNA, GLI element; actives raise or lower the signal
Summary of the method: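 Transiently transfected HepG2 cells report endogenous transcription factor activity via cis-element-driven reporter units. After 24 h compound exposure, reporter mRNA was measured by RT-PCR with capillary electrophoresis; bidirectional fitting against DMSO baseline.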

Measured: AC50

Hepatocyte nuclear factor 3-beta (Homo sapiens), sequence (Q9Y261 whole entry, looked up): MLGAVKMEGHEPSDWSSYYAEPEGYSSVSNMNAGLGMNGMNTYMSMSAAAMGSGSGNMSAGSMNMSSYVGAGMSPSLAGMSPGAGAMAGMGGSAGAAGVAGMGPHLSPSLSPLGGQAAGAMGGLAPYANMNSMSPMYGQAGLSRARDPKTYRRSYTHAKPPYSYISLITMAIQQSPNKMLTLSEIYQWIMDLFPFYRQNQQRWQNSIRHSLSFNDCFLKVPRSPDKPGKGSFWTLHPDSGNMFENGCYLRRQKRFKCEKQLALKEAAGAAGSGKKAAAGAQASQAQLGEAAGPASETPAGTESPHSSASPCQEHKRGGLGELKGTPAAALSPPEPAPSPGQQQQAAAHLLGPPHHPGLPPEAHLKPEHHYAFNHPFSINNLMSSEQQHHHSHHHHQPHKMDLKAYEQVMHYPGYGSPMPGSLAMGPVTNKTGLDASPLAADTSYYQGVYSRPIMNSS

CCN(CCO)c1cccc(C)c1
inactive: all assays above

O=S(=O)(O)c1ccc2cc(O)c(S(=O)(=O)O)cc2c1
inactive: all assays above

CCCCCCCCO[C@@H]1O[C@H](CO)[C@@H](O)[C@H](O)[C@H]1O
inactive: all assays above

CCCCCCC1(C)CCC(=O)O1 (stereo not given)
inactive: all assays above

C=C[Si](C)(C)O[Si](C)(C)C=C
inactive: all assays above

CCCCCCCCCCc1ccccc1
inactive: all assays above

c1ccc2c(c1)ccc1cc3c(ccc4ccccc43)cc12
active: [5] 0.18 µM | [7] 0.0767 µM
inactive: all other assays above

CC(=O)OCc1ccco1
inactive: all assays above

CCC(C)OC(=O)c1ccc(O)cc1 (stereo not given)
active: [5] 0.868 µM
inactive: all other assays above

O=S1(=O)OC(c2ccc(O)cc2)(c2ccc(O)cc2)c2ccccc21
active: [5] 53.4 µM
inactive: all other assays above

c1ccc(CCCc2ccncc2)cc1
active: [6] 155 µM
inactive: all other assays above

CC=C1CC2C=CC1C2 (stereo not given)
inactive: all assays above

CC(=O)Oc1ccc(C(C)=O)cc1
inactive: all assays above

CCOC(=O)c1ccccc1C(=C1C=C(Br)C(=O)C(Br)=C1)c1cc(Br)c(O)c(Br)c1
active: [1] 108 µM | [3] 33.4 µM | [7] 43.6 µM | [8] 47.6 µM | [10] 37.7 µM
inactive: [2] | [4] | [5] | [6] | [9]

C=C(C)c1cccc(C(C)(C)N=C=O)c1
inactive: all assays above

O=C(O)c1ccccc1Nc1cccc(C(F)(F)F)c1
active: [1] 89.2 µM
inactive: all other assays above

C=C1C2CCC(C2)C1(C)C (stereo not given)
inactive: all assays above

Cc1ccc(C(C)(C)C)cc1
inactive: all assays above

Nc1ccc2cc3ccccc3cc2c1
active: [5] 8.48 µM
inactive: all other assays above

c1cc(C(c2ccc(OCC3CO3)cc2)C(c2ccc(OCC3CO3)cc2)c2ccc(OCC3CO3)cc2)ccc1OCC1CO1 (stereo not given)
active: [3] 39.5 µM
inactive: all other assays above

N[C@H]1C(O)O[C@H](CO)[C@H](O)[C@@H]1O (stereo not given in full)
active: [5] 39.9 µM
inactive: all other assays above

CN(C)CCCN(C)C
inactive: all assays above

C=C(C)[C@@H]1CCC2=CCC[C@@H](C)[C@]2(C)C1
active: [5] 57.2 µM
inactive: all other assays above

c1ccc(-c2ccccn2)nc1
active: [1] 61.2 µM
inactive: all other assays above

COC(=O)c1c(C)cc(O)c(C)c1O
inactive: all assays above

O=C(O)C(c1ccc(Cl)cc1)c1ccc(Cl)cc1
active: [5] 2.68 µM
inactive: all other assays above

CC(=O)OC1C2(C)CCC(C2)C1(C)C (stereo not given)
inactive: all assays above

CC1(C)S[C@@H]2[C@H](NC(=O)COc3ccccc3)C(=O)N2[C@H]1C(=O)O
inactive: all assays above

O=C1c2cccc(O)c2C(=O)c2c(O)cc(CO)cc21
active: [1] 2.41 µM | [5] 4.22 µM
inactive: all other assays above

CCO[Si](C)(OCC)OCC
inactive: all assays above

COc1ccc2nc(N)sc2c1
inactive: all assays above

CCCCCC(C)O (stereo not given)
inactive: all assays above

O=c1[nH]nc(-c2ccc([N+](=O)[O-])o2)o1
inactive: all assays above

O=CN1CCCCC1
inactive: all assays above

O=Nc1ccc(O)cc1
active: [5] 56.4 µM
inactive: all other assays above

COc1ccc(C(Cl)=C(c2ccc(OC)cc2)c2ccc(OC)cc2)cc1
active: [1] 21.8 µM
inactive: all other assays above

CN1C(=O)N(C)C(O)C1O (stereo not given)
inactive: all assays above

CCCCCCOc1cc(C)c(O)c(C)c1C
inactive: all assays above

CC(=O)[C@@]1(O)CC[C@H]2[C@@H]3C[C@H](C)C4=CC(=O)C=C[C@]4(C)[C@@]3(F)[C@@H](O)C[C@@]21C
inactive: all assays above

CCCCCCCC[N+](C)(CCCCCCCC)CCCCCCCC
inactive: all assays above

CCCCC/C=C\CCC=O
inactive: all assays above

Nc1cccc(C(F)(F)F)c1
inactive: all assays above

NC(CO)(CO)CO
inactive: all assays above

CC1=NN(c2cc(S(=O)(=O)O)ccc2Cl)C(=O)C1N=Nc1ccccc1 (stereo not given)
inactive: all assays above

C=CC(C)(CCC=C(C)C)OC(=O)C(C)C (stereo not given)
active: [5] 32.1 µM
inactive: all other assays above

Cc1ccc([N+](=O)[O-])cc1S(=O)(=O)O
active: [8] 153 µM
inactive: all other assays above

Cc1ccccc1C
inactive: all assays above

CCCCCCCCCCCCCCCC[n+]1ccccc1
active: [6] 9.08 µM | [10] 60.1 µM
inactive: all other assays above

N#[N+]c1ccc2c(S(=O)(=O)[O-])cccc2c1O
inactive: all assays above
